Screens as filed in PubChem BioAssay.
USP8 block: inhibitors of human USP8 deubiquitinase. P40818. purified USP8, Ub-rhodamine cleavage fluorescence, 30 min. inhibition, % at 20 µM. actives 4.2% (n = 47,000). AID 1645853
Target sequence (P40818 whole entry, looked up): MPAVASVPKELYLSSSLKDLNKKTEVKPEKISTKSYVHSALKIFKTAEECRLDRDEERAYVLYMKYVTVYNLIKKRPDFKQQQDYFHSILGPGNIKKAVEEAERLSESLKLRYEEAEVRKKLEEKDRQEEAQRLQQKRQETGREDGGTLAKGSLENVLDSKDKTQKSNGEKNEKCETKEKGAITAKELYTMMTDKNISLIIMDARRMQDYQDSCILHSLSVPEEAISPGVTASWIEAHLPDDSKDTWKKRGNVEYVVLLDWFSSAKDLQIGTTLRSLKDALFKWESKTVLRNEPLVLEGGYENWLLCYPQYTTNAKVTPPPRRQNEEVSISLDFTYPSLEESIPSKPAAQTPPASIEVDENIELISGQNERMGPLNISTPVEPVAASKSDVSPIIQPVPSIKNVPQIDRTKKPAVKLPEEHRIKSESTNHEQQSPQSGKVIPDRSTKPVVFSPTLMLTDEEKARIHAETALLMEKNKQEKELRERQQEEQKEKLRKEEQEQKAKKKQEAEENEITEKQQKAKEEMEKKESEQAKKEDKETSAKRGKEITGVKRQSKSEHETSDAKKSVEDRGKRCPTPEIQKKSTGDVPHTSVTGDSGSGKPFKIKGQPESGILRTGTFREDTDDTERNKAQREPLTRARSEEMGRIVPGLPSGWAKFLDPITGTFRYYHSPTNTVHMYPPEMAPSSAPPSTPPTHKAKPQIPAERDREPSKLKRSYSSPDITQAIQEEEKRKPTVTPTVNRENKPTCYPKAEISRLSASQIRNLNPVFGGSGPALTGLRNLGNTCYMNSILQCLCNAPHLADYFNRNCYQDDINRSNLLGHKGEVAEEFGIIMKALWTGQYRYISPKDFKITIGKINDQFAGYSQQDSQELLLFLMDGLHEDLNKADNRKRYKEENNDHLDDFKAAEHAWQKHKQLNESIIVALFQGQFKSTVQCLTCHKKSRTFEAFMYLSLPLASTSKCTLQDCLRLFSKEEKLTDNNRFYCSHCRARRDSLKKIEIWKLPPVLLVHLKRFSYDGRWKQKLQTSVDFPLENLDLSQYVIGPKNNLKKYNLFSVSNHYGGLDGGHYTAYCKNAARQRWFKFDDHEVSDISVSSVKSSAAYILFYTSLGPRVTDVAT
USP28 block: human USP28 deubiquitinase inhibition; Q96RU2; purified USP28, Ub-rhodamine cleavage fluorescence, 30 min; inhibition, % at 25 µM; actives 3% (n = 47,000); AID 1645857
USP10 inh: human USP10 deubiquitinase inhibition; inhibition, % at 20 µM; actives 1.1% (n = 47,000); Q14694; purified USP10, Ub-rhodamine fluorescence, 60 min
USP17 block: inhibitors of human USP17 deubiquitinase; actives 6.5% (n = 47,000); inhibition, % at 50 µM; purified USP17, Ub-rhodamine cleavage fluorescence, 3 h; A8MUK1; AID 1645855
USP30 block: human USP30 deubiquitinase inhibition; actives 5.3% (n = 47,000); purified USP30, Ub-rhodamine cleavage fluorescence; inhibition, % at 25 µM
The depositor's hits bear a star; i = inactive; . = not tested or not shown. In the library only some 13% were active in any assay of this set; here they are far more common. Rule as the data show it: active = inhibition above about 30%; inactive = the rest.

SMILES	USP8 block	USP28 block	USP10 inh	USP17 block	USP30 block
Cc1ccc(Cn2cc(-c3noc(C(=O)Nc4cc(F)ccc4F)n3)nn2)cc1	90*	11	51*	9	25
Cc1noc(C)c1CC(=O)N1CCC(Nc2cccnc2)C1 (stereo unspecified)	-56	-25	-3	-17	-87
Cc1cccc(NC(=O)Nc2ccc(C)n(CC(=O)N3CCCCC3)c2=O)c1	5	2	-4	0	4
CC(C)c1ccc(NC(=O)Cn2c(=O)n(Cc3ccncc3)c(=O)c3ncccc32)cc1	1	-11	-3	-17	-48
O=S(=O)(c1ccccc1)c1nnn2c1nc(Nc1ccc(F)cc1)c1ccccc12	52*	0	10	5	17
CCc1ccc(NC(=O)N2C[C@H]3CC[C@@]4(N=C(C)N(CC5CC5)C4=O)[C@H]3C2)cc1	-32	-8	1	-8	-10
Cc1nnc2ccc(-c3ccc(NS(=O)(=O)c4ccccc4F)cc3)nn12	23	17	8	43*	23
O=C(Cn1cc(C(=O)c2ccccc2)c(=O)c2cc3c(cc21)OCCO3)Nc1ccc(F)cc1	9	-39	12	-24	-161
COc1cc(C#N)c(NC(=NCc2ccc(F)cc2)SC)cc1OC	14	35*	-1	53*	48*
COc1cc(O)c2c(c1)[C@@H]([C@H]1C[C@H](O)[C@H](O)[C@@]3(C=CC[C@H](C)O3)O1)OC2=O	0	0	1	1	8
Cc1ccc(N(C(=O)CCCC(=O)Nc2ccccn2)C(C(=O)NC2CCCC2)c2ccc(F)cc2)c(C)c1 (stereo unspecified)	0	1	-3	16	9
O=C(c1cccs1)[C@@H]1[C@@H](C(=O)c2ccc3c(c2)OCO3)[C@]2(C(=O)Nc3ccccc32)[C@H]2C=Cc3ccccc3N12	38*	-63	-1	-3	-225
COc1ccc(-c2nc(NC(=O)c3c(-c4ccccc4)noc3C)sc2C)cc1	0	13	5	0	14
COc1ccc(-c2nn(C)c3sc(C(=O)N4CCN(Cc5ccc6c(c5)OCO6)CC4)cc23)cc1OC	0	-10	5	-5	-10
O=C(CCC(=O)c1ccc(F)cc1)Nc1cccc(S(=O)(=O)Nc2cccc(Cl)c2)c1	-20	-68	32*	-3	-2
O=C(Nc1ccccc1-c1cnn(-c2ccccc2)c1)c1ccccc1Cl	18	20	-1	.	41*
CCn1c(SCC(=O)N2CCc3ccccc32)nnc1C1CC1	0	.	1	-10	.
Cc1ccc(-c2cn3ccn(-c4ccc(F)cc4)c(=O)c3n2)cc1	29	15	2	18	29
Cc1ccc(NC(=O)Cc2nnc3c(-c4nc(C5CC5)no4)cccn23)c(C)c1	65*	-8	8	5	4
Cc1cc(C)cc(NC(=O)C2CCCN(S(=O)(=O)c3cccnc3)C2)c1 (stereo unspecified)	-1	.	-2	-8	.
O=C(Cn1cnc2c(cnn2-c2ccccc2)c1=O)Nc1cccc([N+](=O)[O-])c1	15	-12	2	42*	-20
CCC(C(=O)Nc1ccc(-c2nc3cccnc3s2)cc1)c1ccccc1 (stereo unspecified)	36*	-57	1	-49	-138
Cc1nn(-c2ccc(F)cc2)cc1-c1noc(C(=O)NCc2ccccn2)n1	35*	21	5	.	85*
O=[N+]([O-])c1ccc2nc(CSc3nc4ccccc4[nH]3)[nH]c2c1	15	-9	-8	5	-68
CCN1C(=O)CCC12CCC(NC(=O)c1cc(C)on1)CC2 (stereo unspecified)	-96	-9	-2	-25	0
SMILES	USP8 block	USP28 block	USP10 inh	USP17 block	USP30 block
COc1ccc(N2CCN(c3ccc(C(C)=O)s3)CC2)cc1	7	-11	0	-11	-20
CC1(C(=O)NCc2ccccc2)Cn2c(cc3ccccc32)C(=O)N1Cc1ccccc1 (stereo unspecified)	-162	23	16	50*	0
CN(C)c1ccc(C(CNC(=O)c2cccc(S(=O)(=O)N3CCOCC3)c2)c2c[nH]c3ccccc23)cc1 (stereo unspecified)	-19	-21	-3	-7	-71
O=C(Cc1ccc(Br)cc1)Nc1ccc2c(c1)OCO2	26	10	2	44*	3
Cc1ccc(-c2n[nH]n3c2nc(=O)c2ccc(C(=O)NCc4ccco4)cc23)cc1	2	-4	19	9	-134
COC(=O)c1cc2sccc2n1CC(=O)Nc1cccc(SC)c1	1	17	4	28	36*
Cc1cc2c(=O)oc(-c3ccccc3Br)nc2s1	44*	8	18	25	23
